Each structure is given as a SMILES string. Values without a mark were called inactive. Inconclusive results are not listed. Active and inactive are the calls of the source. Unless noted, calls come from the whole dose curve; as a rule, active = well fitted curve in the direction sought with a large enough effect; inconclusive = small, poorly fitted or top-dose-only effect, or another doubt; inactive = no such curve, though single readings can be large; an effect the other way counts as inactive or inconclusive.

Here are results for seven compounds from PubChem BioAssay (NCATS).

A short description of experiment [1]: qHTS for Inhibitors of Ubiquitin-specific Protease USP2a Using CHOP2 as the Reporter: K633 Counterscreen (AID 652168). Note: series mostly up to about 57 µM; % of control where 0% means no effect. Put shortly:
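Cell-free interference counterscreen without USP2a: compounds pinned into enzyme-free buffer (20 mM Tris pH 8, 2 mM beta-mercaptoethanol, 0.05% Chaps), then DiUb K48-4IQF substrate added (100 nM stock); fluorescence read kinetically, Ex 525/Em 598.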

Experiment [2] deals with Ubiquitin carboxyl-terminal hydrolase 2 (Homo sapiens) (UniProt O75604). Nature of the experiment: qHTS for Inhibitors of Ubiquitin-specific Protease USP2a Using CHOP2 as the Reporter: K484 Substrate (AID 652173).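 Note: cleavage of internally quenched K48 di-ubiquitin substrate measured as rising fluorescence over time; potency is the fitted concentration of half-maximal effect; nearly all actives have a fitted effect of over 70% in size.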 Put shortly:
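USP2 (dispensed at 5 nM) was pinned with compounds, then DiUb K48 internally quenched fluorescent substrate (dispensed at 100 nM) was added. The buffer was 20 mM Tris pH 8, 2 mM beta-mercaptoethanol and 0.05% CHAPS. Cleavage was read kinetically as rising fluorescence, Ex 525/Em 598.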

Experiment [3] in a line: qHTS for Inhibitors of Ubiquitin-specific Protease USP2a Using CHOP2 as the Reporter: Cytotox Assay (AID 652170).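 Note: series mostly up to about 46 µM; plate controls were DMSO-treated cells for no effect and wells without cells for full effect; nearly all actives have a fitted effect of over 70% in size.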 In outline: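 HCT116 human colon cancer cells, 600 per well in DMEM with 10% FBS, exposed to compounds for 72 hr at 37 deg C. ATP measured by CellTiter-Glo luminescence, normalized to DMSO cells and no-cell background.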
Experiment [4] addresses Rap guanine nucleotide exchange factor 3 (Homo sapiens) (UniProt O95398). The experiment in a line: Confirmatory qHTS for agonist of cAMP-regulated guanine nucleotide exchange factor 3 (EPAC1) (AID 1645881).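 Note: EPAC1 catalysed release of BODIPY-GDP from Rap1B seen as fluorescence loss; 100% = effect of cAMP agonist control; nearly all actives have a fitted effect of over 75% in size.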
Experiment [5] has as its target Rap guanine nucleotide exchange factor 4 (Homo sapiens) (UniProt Q8WZA2). Nature of the experiment: Confirmatory qHTS for agonist of cAMP-regulated guanine nucleotide exchange factor 4 (EPAC2) (AID 1645884).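 Note: nucleotide exchange releases bodipy-GDP from Rap1 and this lowers its fluorescence; % is set by controls: 0 for no effect and ±100 for the full control effect; nearly all actives have a fitted effect of over 65% in size.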
For experiment [6] the target is unchanged. The experiment in a line: Confirmatory qHTS for antagonist of cAMP-regulated guanine nucleotide exchange factor 4 (EPAC2) (AID 1645885). Note: % is set by controls: 0 for no effect and ±100 for the full control effect; nearly all actives have a fitted effect of over 25% in size.
The target of experiment [7] is Rap guanine nucleotide exchange factor 3 (Homo sapiens) (UniProt O95398). The experiment in a line: Counterscreen qHTS for antagonist of cAMP-regulated guanine nucleotide exchange factor 3 (EPAC1) (AID 1645888).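 Note: fluorescence loss as bound BODIPY-GDP is released from Rap1B; % of control where 0% means no effect.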 In outline: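 Rap1B–BODIPY-GDP (250 nM) with 50 uM GDP; compounds pin-transferred to 9.74 nM–152 uM final (activator) or from 7.32 nM upwards (inhibitor). Fluorescence Ex/Em 480/540 nm read at 5 and 30 min, then after adding cAMP or buffer, at room temperature.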

A short description of experiment [8]: NCATS anti-infectives library activity on HEK293 viability as a counter-qHTS vs the C. elegans viability qHTS (AID 1745854).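 Note: HEK293 cells exposed to compounds for 24 hr before the viability read; % is set by controls: 0 for no effect and ±100 for the full control effect.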 In outline: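 HEK293 cells (1,500/well) exposed 24 hr at 37C to 1:5 titrations, up to 41.7 uM final; counter-screen to a C. elegans viability qHTS. Viability by CellTiter-Glo luminescence after 10 min at room temperature; digitonin as control.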

A short description of experiment [9]: qHTS drug screen for cell cycle checkpoint inhibitors in PARPi-resistant BRCA-mutant ovarian cancer cell lines. (AID 1963452; calls by dose curve; note: potency is the fitted concentration of half-maximal effect). Particulars: PEO1/OlaR viability, CellTiter-Glo luminescence, 96 h. In outline:
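PEO1, PEO4 and PEO1/OlaR ovarian cancer cells, 600 per well, exposed 96 h at 37C to a dilution series. Viability read by CellTiter-Glo luminescence, normalized to DMSO and empty wells; activity summarized as Z-AUC.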

Rap guanine nucleotide exchange factor 4 (Homo sapiens), sequence (Q8WZA2 whole entry, looked up): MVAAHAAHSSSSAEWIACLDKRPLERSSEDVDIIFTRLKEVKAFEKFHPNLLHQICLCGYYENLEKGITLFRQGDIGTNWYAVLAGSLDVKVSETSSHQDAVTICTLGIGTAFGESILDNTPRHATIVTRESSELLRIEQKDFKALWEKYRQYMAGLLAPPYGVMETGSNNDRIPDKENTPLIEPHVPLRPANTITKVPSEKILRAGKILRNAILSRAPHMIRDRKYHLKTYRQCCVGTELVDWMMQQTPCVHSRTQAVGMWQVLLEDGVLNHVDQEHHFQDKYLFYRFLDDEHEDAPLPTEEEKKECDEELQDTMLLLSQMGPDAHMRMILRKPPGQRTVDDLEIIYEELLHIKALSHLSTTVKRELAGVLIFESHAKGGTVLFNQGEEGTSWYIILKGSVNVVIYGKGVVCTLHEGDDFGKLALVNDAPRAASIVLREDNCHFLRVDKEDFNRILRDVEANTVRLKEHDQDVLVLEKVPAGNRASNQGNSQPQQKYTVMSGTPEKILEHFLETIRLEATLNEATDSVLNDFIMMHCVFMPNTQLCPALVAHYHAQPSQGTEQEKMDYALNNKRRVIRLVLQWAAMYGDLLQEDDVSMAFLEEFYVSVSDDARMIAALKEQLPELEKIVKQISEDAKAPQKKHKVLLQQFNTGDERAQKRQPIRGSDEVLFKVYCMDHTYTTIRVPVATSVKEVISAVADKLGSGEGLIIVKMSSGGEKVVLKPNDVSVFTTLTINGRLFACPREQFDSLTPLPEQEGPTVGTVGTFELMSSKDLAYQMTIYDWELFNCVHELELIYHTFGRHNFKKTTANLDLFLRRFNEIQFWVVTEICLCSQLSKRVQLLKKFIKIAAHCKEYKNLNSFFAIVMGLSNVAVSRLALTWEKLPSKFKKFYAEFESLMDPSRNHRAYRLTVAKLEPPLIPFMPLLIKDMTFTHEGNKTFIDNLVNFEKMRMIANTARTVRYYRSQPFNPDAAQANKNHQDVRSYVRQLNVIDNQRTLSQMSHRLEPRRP
Rap guanine nucleotide exchange factor 3 (Homo sapiens), sequence (O95398 whole entry, looked up): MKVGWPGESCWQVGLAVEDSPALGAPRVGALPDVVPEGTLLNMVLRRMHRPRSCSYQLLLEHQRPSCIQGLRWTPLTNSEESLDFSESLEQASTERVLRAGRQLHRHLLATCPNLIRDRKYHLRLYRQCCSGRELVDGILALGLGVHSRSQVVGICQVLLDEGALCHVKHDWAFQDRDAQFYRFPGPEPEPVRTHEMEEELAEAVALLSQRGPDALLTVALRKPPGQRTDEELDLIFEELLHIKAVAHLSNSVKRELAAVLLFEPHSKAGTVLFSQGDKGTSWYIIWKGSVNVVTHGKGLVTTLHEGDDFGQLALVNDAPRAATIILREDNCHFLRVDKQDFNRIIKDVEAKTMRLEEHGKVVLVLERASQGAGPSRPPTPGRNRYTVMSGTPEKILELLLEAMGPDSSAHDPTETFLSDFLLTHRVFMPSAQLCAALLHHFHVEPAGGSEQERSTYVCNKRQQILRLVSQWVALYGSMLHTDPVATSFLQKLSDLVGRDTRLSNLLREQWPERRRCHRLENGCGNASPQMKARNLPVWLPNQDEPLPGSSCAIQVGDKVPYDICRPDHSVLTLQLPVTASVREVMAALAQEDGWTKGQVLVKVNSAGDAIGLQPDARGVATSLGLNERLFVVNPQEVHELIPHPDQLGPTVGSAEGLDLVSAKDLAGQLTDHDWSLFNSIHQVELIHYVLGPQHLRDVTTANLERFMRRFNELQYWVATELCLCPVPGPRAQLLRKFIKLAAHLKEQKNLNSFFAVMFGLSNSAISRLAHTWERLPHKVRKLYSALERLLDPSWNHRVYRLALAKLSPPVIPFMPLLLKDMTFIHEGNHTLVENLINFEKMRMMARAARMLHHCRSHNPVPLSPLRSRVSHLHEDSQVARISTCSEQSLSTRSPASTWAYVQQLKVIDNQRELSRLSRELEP
Ubiquitin carboxyl-terminal hydrolase 2 (Homo sapiens), sequence (O75604 whole entry, looked up): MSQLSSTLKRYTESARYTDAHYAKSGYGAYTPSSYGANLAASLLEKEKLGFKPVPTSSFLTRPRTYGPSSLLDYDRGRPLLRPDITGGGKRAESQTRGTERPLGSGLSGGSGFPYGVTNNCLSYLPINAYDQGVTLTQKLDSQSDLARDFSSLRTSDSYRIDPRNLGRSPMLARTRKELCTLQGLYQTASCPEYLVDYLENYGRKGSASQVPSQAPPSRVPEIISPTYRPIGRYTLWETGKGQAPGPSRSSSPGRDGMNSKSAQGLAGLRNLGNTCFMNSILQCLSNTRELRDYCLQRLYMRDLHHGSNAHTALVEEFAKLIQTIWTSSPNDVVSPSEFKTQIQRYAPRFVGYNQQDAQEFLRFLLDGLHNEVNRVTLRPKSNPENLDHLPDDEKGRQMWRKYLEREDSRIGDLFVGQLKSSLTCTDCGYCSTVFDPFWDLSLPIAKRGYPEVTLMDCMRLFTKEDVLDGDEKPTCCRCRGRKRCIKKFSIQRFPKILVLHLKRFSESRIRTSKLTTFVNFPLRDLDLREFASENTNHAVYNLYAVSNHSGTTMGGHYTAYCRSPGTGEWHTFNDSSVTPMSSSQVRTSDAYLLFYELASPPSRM

With `CCCCc1ccc(C(=O)Nc2ccc(S(=O)(=O)Nc3nccs3)cc2)cc1`, the outcome in experiment [1] was inactive. Besides, in [2], the Potency is 10.9 µM (active).

`Cc1ccc(S(=O)(=O)Nc2cnccc2C(=O)Nc2nc(C3CCC3)cs2)cc1`: in [1], the compound was classed as inactive.

Regarding `COc1cc(C(=O)Nc2nc(-c3ccccc3)cs2)ccc1NS(=O)(=O)c1ccc(C)cc1`, the Potency entry in experiment [3] was “inactive”.

On to `O=C(CSc1nnc(-c2cccc(S(=O)(=O)N3CCCC3)c2)n1-c1ccccc1)Nc1ccc(C(=O)O)cc1`, for which the outcome in experiment [4] and in experiment [7] was inactive. In experiment [5], the activation was -2.44% [at 17.1 µM]. Also, in experiment [6], the activity change, negative = inhibition was -11.1% [at 12.7 µM].

As to `O=c1[nH]nc2c3c(cccc13)NC(CN1Cc3ccccc3C1)=N2`, the Potency entry in experiment [8] is “inactive”.

Turning to `CCNCCS(=O)(=O)NC[C@@]1(c2ccccc2)SC(NC(=O)C(C)(C)C)=NN1C(=O)C(C)(C)C`, the Potency in experiment [9] was 0.0087 µM (active).

Consider `CCS(=O)(=O)Nc1ccc(Oc2ccc(F)cc2F)c(-c2cn(C)c(=O)c3[nH]ccc23)c1`, for which the Potency in [9] is 0.0389 µM (active).
